Data on 52 compounds can be found in PubChem BioAssay AID720700 (The Scripps Research Institute Molecular Screening Center, 2013).

Usually inhibition stands for the relative decrease from the control value, in per cent.

About 3,100 (0.84%) of roughly 370,000 compounds were called active. The sample holds actives, similar compounds and a random draw of the others, so the mix is not that of the screen. Unmarked numbers belong to inactive results. Cut-off read from the data, not from the text of the source: active = inhibition above about 9.5%; inactive = the rest.

The experiment deals with 1-phosphatidylinositol 4,5-bisphosphate phosphodiesterase gamma-1 (Homo sapiens) (UniProt P19174). The experiment is described as follows: blockers of human PLCG1 activity – biochemical, fluorescence, purified enzyme, primary screen (AID 720700). As to conditions: purified PLC-gamma1, fluorogenic substrate, at 12.2 µM, hits give high values.
Chain of 1-phosphatidylinositol 4,5-bisphosphate phosphodiesterase gamma-1 (Homo sapiens) (P19174 whole entry, looked up): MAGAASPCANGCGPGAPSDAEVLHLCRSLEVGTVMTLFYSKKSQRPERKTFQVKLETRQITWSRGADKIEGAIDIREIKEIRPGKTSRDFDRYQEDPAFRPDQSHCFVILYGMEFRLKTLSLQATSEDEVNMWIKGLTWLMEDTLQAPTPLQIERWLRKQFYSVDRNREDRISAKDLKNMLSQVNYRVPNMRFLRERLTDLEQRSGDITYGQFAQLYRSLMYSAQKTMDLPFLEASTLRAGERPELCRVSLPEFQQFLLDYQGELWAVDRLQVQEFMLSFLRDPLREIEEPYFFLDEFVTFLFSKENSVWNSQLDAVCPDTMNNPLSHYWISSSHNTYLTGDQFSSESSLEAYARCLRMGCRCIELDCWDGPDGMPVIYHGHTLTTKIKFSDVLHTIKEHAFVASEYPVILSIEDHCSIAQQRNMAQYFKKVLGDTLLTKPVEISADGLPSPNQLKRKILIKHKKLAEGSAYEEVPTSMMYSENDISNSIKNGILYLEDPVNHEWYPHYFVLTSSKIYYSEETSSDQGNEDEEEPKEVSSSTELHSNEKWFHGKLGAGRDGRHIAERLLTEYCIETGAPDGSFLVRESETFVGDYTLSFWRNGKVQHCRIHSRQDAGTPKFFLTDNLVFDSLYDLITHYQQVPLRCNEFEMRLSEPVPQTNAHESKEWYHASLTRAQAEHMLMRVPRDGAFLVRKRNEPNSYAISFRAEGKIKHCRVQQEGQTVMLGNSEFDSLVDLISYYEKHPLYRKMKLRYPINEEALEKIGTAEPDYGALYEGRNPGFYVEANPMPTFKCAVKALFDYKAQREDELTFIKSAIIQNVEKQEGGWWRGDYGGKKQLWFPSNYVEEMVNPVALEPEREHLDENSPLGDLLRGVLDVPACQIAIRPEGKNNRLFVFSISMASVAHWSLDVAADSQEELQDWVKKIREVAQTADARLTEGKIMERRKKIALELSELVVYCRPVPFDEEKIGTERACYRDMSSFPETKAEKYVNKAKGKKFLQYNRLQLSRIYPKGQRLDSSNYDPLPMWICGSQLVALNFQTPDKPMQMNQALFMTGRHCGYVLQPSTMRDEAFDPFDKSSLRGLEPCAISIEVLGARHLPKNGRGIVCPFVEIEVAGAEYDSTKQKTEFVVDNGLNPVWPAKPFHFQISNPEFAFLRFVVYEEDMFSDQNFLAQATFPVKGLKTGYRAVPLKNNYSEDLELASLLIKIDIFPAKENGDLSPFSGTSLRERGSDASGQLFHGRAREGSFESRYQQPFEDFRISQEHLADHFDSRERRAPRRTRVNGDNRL
Regarding `c1coc(CCNc2ncnc3ccc(-c4ccc5c(c4)OCO5)cc23)c1`, the inhibition is -114%.

For `N#Cc1ccc(OC[C@@H](O)CN2CCC(C(O)(c3ccccc3)c3ccccc3)CC2)c(F)c1`, the inhibition is 0.67%.

On to `O=C1CCC2(CCC(c3ccc(Cl)cc3)CC2)N1CCO` (configuration not stated), for which the inhibition is 1.68%.

Turning to `CC(=O)C1=C(O)C(=O)N(c2cccnc2)C1c1ccc([N+](=O)[O-])cc1` (configuration not stated), the inhibition is 11.3% (active).

With `CCOC(=O)[C@]12CCCC=C1N(Cc1ccc(OC)cc1)C(=O)[C@@H]2CC(=O)N1CCOCC1`, the inhibition is 0.69%.

Turning to `O=C(Nc1cccc([N+](=O)[O-])c1)Nn1cnnc1`, the inhibition was 10.4% (active).

With `CC(=O)N1CCCN(C2=Nc3ccccc3Sc3ccccc32)CC1`, the inhibition is 0.02%.

As for `CC(C)(C)c1ccc(C(=O)Nc2cc(Cl)c(Br)cc2C(=O)O)cc1`, the inhibition was 11% (active).

On to `CCC(=O)OCCCN1C(=O)CCC12CCC(c1ccccc1)CC2` (configuration not stated), for which the inhibition is 1.02%.

On to `COc1ccc(OC)c(C(=O)c2coc3ccc(O)c(CN4CCOCC4)c23)c1`, for which the inhibition was -8.55%.

Turning to `C[C@H]1CN(c2ccc(Br)cc2)C(=O)[C@@H]1CC(=O)Nc1ccc(Br)cc1`, the inhibition is -2.46%.

For the compound `CCOC(=O)CNC(=O)/C=C/c1c(Cl)cccc1Cl`, the inhibition is 0.18%.

On to `O=C1N/C(=N\N=C\c2ccco2)SC1Cc1ccc(F)cc1` (configuration not stated), for which the inhibition was 2.17%.

Consider `C[C@H](CO)N1C[C@H](C)[C@@H](CN(C)C(=O)C2CCCCC2)OCc2cnnn2CCCC1=O`, for which the inhibition was 0.86%.

`Cc1ccc(C)c(N2CCN(S(=O)(=O)c3c(C)[nH]c(C)c3C(=O)N3CCCC3)CC2)c1`: the inhibition was 17% (active).

Turning to `O=C(Cn1nnc2ccccc2c1=O)NCc1ccc(Cl)cc1`, the inhibition was 6.08%.

As for `O=C(COC(=O)Cc1ccccc1F)NCCc1ccccc1`, the inhibition was -0.55%.

Regarding `O=C(NCc1ccco1)C1CCCN(S(=O)(=O)c2ccc(Cl)s2)C1` (configuration not stated), the inhibition was 2.2%.

In the case of `CC1(C(=O)NCc2ccccc2)CSCC(=O)N1CCCn1ccnc1` (configuration not stated), the inhibition was 0.21%.

On to `Cc1nc(COc2cccc(Cl)c2)sc1C(=O)/C=C/N(C)C`, for which the inhibition was -0.19%.

With `Cc1cc(C)cc(NC(=O)N2CCC(N(C)CCC(C)C)CC2)c1`, the inhibition is 3.12%.

In the case of `O=C(O)c1ccc(Cn2c(=S)[nH]c3cc(Cl)ccc3c2=O)cc1`, the inhibition is 11% (active).

As for `CCOc1ccc(N(CC(=O)Nc2c(C)n(C)n(-c3ccccc3)c2=O)S(=O)(=O)c2ccc(Cl)s2)cc1`, the inhibition is 1.1%.

As for `COc1ccc(NC(=O)c2ccccc2CC[N+](=O)[O-])cc1`, the inhibition is 0.81%.

As for `COc1ccc(CC(N)c2csc(NC(=O)Nc3ccc(C(C)C)cc3)n2)cc1` (configuration not stated), the inhibition was 2.68%.

In the case of `C=CCN1C(=O)[C@@H](CC(=O)NCC2CCCCC2)[C@]2(C(=O)OC)CCCCC=C12`, the inhibition was -0.08%.

On to `CCCCCN1CCCCC(NC(=O)C(C)CCC)C1=O` (configuration not stated), for which the inhibition was 0.76%.

In the case of `Cc1ccc(S(=O)(=O)N2CCN(C(=O)Cc3sc(C)nc3-c3ccc(F)cc3)CC2)c(C)c1`, the inhibition was -4.71%.

Turning to `Cc1ccc(-n2c(SCC(=O)Nc3cccc4ccccc34)nnc2-c2ccco2)cc1`, the inhibition is 0.45%.

Turning to `O=C(NC1CCCCN(Cc2ccc(Cl)cc2)C1=O)c1ccc(Br)cc1` (configuration not stated), the inhibition is 3.44%.

In the case of `Cc1ccc(C=O)c([B-](F)(F)F)c1`, the inhibition was 9.66% (active).

In the case of `CCOC(=O)c1csc(NC(=O)C2CCCN(S(=O)(=O)c3ccc(Cl)s3)C2)n1` (configuration not stated), the inhibition was 6.52%.

Take `COc1ccc(C2Nc3ccccc3C(=O)N2Cc2cccs2)cc1COc1c(C)cccc1C` (configuration not stated): the inhibition was -106%.

For `COCCN(C(=O)CCC(=O)Nc1nccs1)C(C(=O)NCCC(C)C)c1ccc(F)cc1` (configuration not stated), the inhibition is 3.17%.

For `CCOc1ccc(-n2c(SCC(=O)Nc3cc(C)c(NC(=O)c4ccccc4)cc3OC)nnc2-c2cccs2)cc1`, the inhibition was -10.9%.

Take `CC(c1ccc(N)cc1)c1cn(C)c2ccccc12` (configuration not stated): the inhibition was 0.79%.

On to `CN(C)/C=C/c1c(C#N)c(=O)ncn1Cc1ccccc1`, for which the inhibition was 2.62%.

On to `O=C1/C(=C\c2ccsc2)NC(=S)N1c1ccccc1`, for which the inhibition is 9.99% (active).

`O=[N+]([O-])c1cc(C(F)(F)F)ccc1NCCc1ccncc1`: the inhibition is -0.57%.

As for `COc1ccc2c(c1)CN1CN(CCc3ccccc3)S(=O)(=O)CC21` (configuration not stated), the inhibition is -10.3%.

In the case of `O=C1CCC(C(=O)OCC(=O)Nc2ccc(OC(F)F)cc2)=NN1`, the inhibition was 3.57%.

On to `Cc1cc(C(=O)NN=C/C=C/c2ccco2)n[nH]1`, for which the inhibition was -16.7%.

Regarding `CCOC(=O)[C@]12CCCC=C1N(CCCOC)C(=O)[C@@H]2CC(=O)N1CCOCC1`, the inhibition was 10.2% (active).

As to `COc1ccc(C2C(C(C)=O)=C(O)C(=O)N2CCc2c[nH]c3ccccc23)cc1` (configuration not stated), the inhibition was 0.47%.

Take `CC(=O)c1cc(-c2ccc3ccccc3c2)c(=O)n2c1CCC2`: the inhibition was -43.4%.

`O=C(CSc1nc2sc3c(c2c(=O)n1-c1ccccc1)CCCC3)NN=Cc1ccc(OCc2ccccc2)cc1`: the inhibition was -0.49%.

Take `CCCCCCCCNS(=O)(=O)/C=C/c1cc(C)ccc1CNC(=O)OC(C)(C)C`: the inhibition is -1.88%.

For `C=CC[C@@H](CC(=O)N[C@@H](CO)Cc1ccccc1)C(=O)NCCOC(=O)[C@@H](CC=C)CC(=O)OC(C)(C)C`, the inhibition is 5.69%.

Turning to `Cc1ccc(Cn2cc(CN3[C@@H](C)COc4cc(Br)ccc4S3(=O)=O)nn2)cc1`, the inhibition is 0.13%.

For `O=C(Nc1ccc(S(=O)(=O)N2CCOCC2)cc1)c1ccc2ncsc2c1`, the inhibition was -4.28%.

Take `O=C1CC[C@@H](COc2ccc3[nH]cc(-c4ccccc4)c3c2-c2ccccc2)N1`: the inhibition is -12.8%.

Consider `CCOc1ccccc1C1CC(c2cccc(NS(C)(=O)=O)c2)=NN1C(=O)c1ccccc1` (configuration not stated), for which the inhibition was 9.81% (active).
